Experiments:
Assay in all cases: PBM binding z-score (relative to random genomic background probes); higher = stronger binding; sequences stand for … in GC…GCGATTGACAGCGTAGAATGAAGG
[1] = test system: FXR:RXRa (NR concentration 270 nM, RXRa partner concentration 90 nM)
Outline: (§1)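 Binding buffer was PBS pH 7.4 with 2% milk, 0.02% Triton X-100, 1 mM DTT, 0.2 mg/mL BSA and 0.4 mg/ml salmon testes DNA. In it, ligand-free nuclear receptor dimers were incubated 1 h on custom Agilent 4×180K protein-binding microarrays carrying double-stranded probes. Antibodies against each partner (one per run) detected binding, and z-scores were calculated against random background probes after regression normalization of scanned fluorescence.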

[2] = test system: LXRa:RXRa (NR concentration 270 nM, RXRa partner concentration 90 nM)
Outline: as §1

[3] = test system: LXRa homodimer (NR concentration 270 nM)
Outline: as §1

[4] = test system: LXRb:RXRa (NR concentration 270 nM, RXRa partner concentration 90 nM)
Outline: as §1

[5] = test system: LXRb homodimer (NR concentration 270 nM)
Outline: as §1

[6] = test system: PPARa:RXRa (NR concentration 270 nM, RXRa partner concentration 90 nM)
Outline: as §1

[7] = test system: PPARg:RXRa (NR concentration 180 nM, RXRa partner concentration 90 nM)
Outline: as §1

[8] = test system: PPARg:RXRa 270nM:90nM, anti-RXR (NR concentration 270 nM, RXRa partner concentration 90 nM)
Outline: as §1

[9] = test system: PPARg:RXRa 30nM:10nM, anti-RXR (NR concentration 30 nM, RXRa partner concentration 10 nM)
Outline: as §1

[10] = test system: PPARg:RXRa 90nM:30nM, anti-RXR (NR concentration 90 nM, RXRa partner concentration 30 nM)
Outline: as §1

[11] = test system: PPARg:RXRa DBDmut IVT, anti-RXR (DBD mutation: RXRa K156A/R161A, NR concentration 270 nM, RXRa partner concentration 90 nM)
Outline: as §1

[12] = test system: PPARg:RXRa IVT, anti-PPARg (NR concentration 270 nM, RXRa partner concentration 90 nM)
Outline: as §1

[13] = test system: PPARg DBDmut:RXRa IVT, anti-PPARg (DBD mutation: PPARg1 K132A/R137A, NR concentration 270 nM, RXRa partner concentration 90 nM)
Outline: as §1

[14] = test system: PPARg DBDmut IVT, anti-PPARg (DBD mutation: PPARg1 K132A/R137A, NR concentration 270 nM)
Outline: as §1

[15] = test system: PPARg homodimer (NR concentration 180 nM)
Outline: as §1

[16] = test system: PXR:RXRa (NR concentration 270 nM, RXRa partner concentration 90 nM)
Outline: as §1

[17] = test system: PXR homodimer (NR concentration 270 nM)
Outline: as §1

[18] = test system: RARa:RXR (NR concentration 270 nM, RXRa partner concentration 90 nM)
Outline: as §1

[19] = test system: RARa homodimer (NR concentration 270 nM)
Outline: as §1

[20] = test system: RARb:RXRa (NR concentration 270 nM, RXRa partner concentration 90 nM)
Outline: as §1

Sequence	PBM binding z-score [1]	PBM binding z-score [2]	PBM binding z-score [3]	PBM binding z-score [4]	PBM binding z-score [5]	PBM binding z-score [6]	PBM binding z-score [7]	PBM binding z-score [8]	PBM binding z-score [9]	PBM binding z-score [10]	PBM binding z-score [11]	PBM binding z-score [12]	PBM binding z-score [13]	PBM binding z-score [14]	PBM binding z-score [15]	PBM binding z-score [16]	PBM binding z-score [17]	PBM binding z-score [18]	PBM binding z-score [19]	PBM binding z-score [20]
GCTCGGAGGACAAGGTCAGAGATTTGTCCGTAGA	1.22	1.62	-0.347	1.2	-0.658	2.13	0.719	1.53	-0.349	0.587	-0.252	0.673	-0.517	-0.427	0.0878	1.24	-0.24	1.77	-0.275	3.48
AGTCAAAGTTCATCTAGGTAACGTAGGATATGCT	6.48	6.18	5.41	3.66	1.7	4.7	6.41	6.28	3.31	5.55	1.16	3.96	1.76	1.26	2.37	5.12	7.16	3.89	1.67	4.85
CTAGAAAGGTCGTGCTCAGGTGAGTATACCAAAC	4.5	3.64	0.405	3.02	0.336	4.78	2.51	3.48	0.919	2.34	0.638	1.62	-0.0853	0.547	1.73	2.82	0.0874	4.02	0.32	3.63
CAAACTAGTTCACCGGAAGGTCAAAGTCCGCATG	4.43	4.89	4.71	4.6	1.66	4.24	1.87	2.85	0.587	1.95	2.4	2.7	0.634	0.566	3.3	5.22	3	5.72	1.73	4.36
AGTACAGGGTCACTAGGCCAGAGTAGGTACGAAT	5.64	3.74	-0.159	3.25	0.166	5.73	7.54	6.4	2.95	5.23	3.37	5.52	0.92	0.785	2.13	3.07	0.0901	4.21	0.585	4.23
CAAACTAGGTGACAGAGGTCAAAGTCCGTGCGTA	4.84	5.47	4.88	5	1.14	5.75	7.83	6.75	4.75	6.85	8	8.03	1.36	0.411	2.02	5.61	2.31	5.38	1.29	4.12
ATATGTAGCTTATCGGGTCATTCAGTTTGCGCAT	2.02	2.21	1.13	2.2	1.08	2.5	0.837	0.994	0.318	0.857	1.01	1.81	1.36	1.64	1.05	3.2	8.3	2.8	0.765	1.72
GGAACGAGGGCAAAGATGATAGCATCTGTCGACG	0.376	0.281	-0.604	0.258	-0.642	2.65	3.63	4.6	2.92	4.39	3.87	3.02	-0.58	0.0962	0.289	0.215	-0.309	0.189	-0.373	1.98
CCAGACAGGTGAGAAGGTAACTGAGCCTCGATTA	-0.0558	-0.104	-0.12	-0.102	-0.691	0.592	0.397	0.61	-0.11	0.193	0.955	0.477	-0.278	-0.535	0.591	-0.214	0.124	0.14	0.118	0.396
CAAACTAGGTCACCGGAAGGTCAACGTCCGCATG	6.21	6.05	4.21	4.6	1.1	6.13	9.54	8.04	5.72	7.83	8.78	8.78	2.66	1.2	6.53	5.79	1.29	7.37	2.46	5.38
TCTCGGAGGACAGGAAAGGTCAGAGCTCGACATC	2.63	3.06	1.44	2.83	-0.216	3.23	0.566	2.15	2.51	1.96	1.51	0.852	-0.54	-0.498	2.25	3.36	0.759	3.62	0.692	3.9
TCGAGTAGGTTAGGGGCATTCAAAATGGCGTCGA	0.3	0.524	-0.23	1.22	-0.0733	1.38	1	1.98	1.27	1.69	2.11	1.45	-0.544	-0.184	0.857	0.792	0.65	0.797	0.0472	1.24
ATATGAAGGTTACATCCGGGTCATTCAGGCTATG	2.82	4.87	1.86	3.51	0.71	3.69	2.35	2.52	1	1.58	2.04	3.33	1.37	1.68	3.27	4.21	2.67	4.2	0.977	3.16
TCGTGTAGATCAACAGGAGGTTAAGAAAGATCGA	-0.127	1.13	0.0557	0.789	-0.51	1.22	-0.0865	1.04	1.84	1.52	0.943	0.0646	0.363	-0.42	0.211	0.488	-0.663	1.06	-0.074	0.441
ATCTCTAGGTAAAAATAGTTCAGTGAATGCAAAT	0.334	4.28	0.864	0.965	0.656	0.534	0.601	0.436	0.563	0.283	1.13	1.46	0.671	1.22	0.455	0.922	1.12	0.59	1.51	0.993
CCTCGGAGGACAACAGGAGATCAGAGCTGCCAGA	-0.269	-0.36	-0.193	-0.853	-1.12	-0.626	0.424	-0.794	-0.377	-0.822	-0.232	-0.63	-1.13	-1.73	-0.0101	-0.68	-0.412	-0.621	-0.0651	0.694
CCCATTAGTTGACCATAAGGGCAACCGAAGCTCG	1.1	0.851	0.582	0.755	0.614	0.65	0.359	0.482	-0.068	0.346	-0.253	0.593	0.0546	-0.0766	2.18	0.867	0.974	1.05	1.57	1.7
ATCTCTAGGTAACCAAGTTCAGTCAATGCCGAAC	0.839	1.13	1.15	1.16	0.769	1.56	0.836	0.815	0.185	0.74	4.07	3.07	0.988	0.947	1.23	2.3	2.93	1.03	1.01	1.34
GGAACGAGAGCATTCGAGTTGATAGCATGGCGAT	-0.374	-1.05	-0.97	-1.11	-1.55	-0.713	0.37	-0.536	-0.607	-0.728	0.00852	-0.503	-0.558	-0.483	-1.19	0.237	-0.766	-0.817	-0.746	-0.633
TCATGTAGGTAAAAGGTGAAAGTCGGTGTGGTAA	1.69	1.64	0.309	1.98	0.274	5.78	9.58	8.82	8.8	9.11	5.39	5.6	0.711	0.765	2.48	1.67	0.518	2.72	1.33	1.81
ATATGTAGGTTATGGGTCATTCAGGTTGGTTCGC	3.1	3.26	1.87	3.22	1.22	5.51	9.66	8.74	8.22	9.39	7.25	7.26	2.55	1.93	3.33	4	1.51	3.63	2.31	2.52
GCTGCTAGGTCAACTGATGGTCAGCTGAAGCTCG	4.05	3.09	0.169	1.83	-0.22	3.62	2.6	2.86	0.554	2.21	4.69	3.93	-0.679	-0.202	1.06	1.45	-0.515	2.72	-0.515	4.31
CTCGCAAGGTCGGTTGAGGTGAGTATACGGATAA	0.755	0.469	-0.26	0.374	-0.72	1.3	-0.0433	0.131	-0.357	-0.159	-0.323	0.241	-0.57	-0.227	-0.181	1.73	-0.0452	1.19	-0.537	1.77
ATCGAAAGGTCGAAGGTTAGTATACCCACCCGAA	4.06	3.5	0.517	3.05	0.649	4.71	4.46	5.12	2.51	4.28	0.165	2.11	1.15	0.865	1.68	3.34	0.404	4.69	1.42	3.76
TCTCGGAGGACACGATGGTCAGAGCTTTCCAGAG	0.101	-0.284	-0.822	-0.381	-1.39	-0.0198	-0.18	0.7	1.73	1.07	1.01	-0.167	-0.797	-0.992	-1.04	-0.421	-0.66	-0.201	-0.829	1.51
GCATATAGGTAATACAAGGTGAAGGTCCGATTGT	0.87	1.46	0.0259	0.247	-0.268	1.09	1.25	1.12	0.453	0.748	4.57	3.17	0.671	0.932	0.421	0.391	0.248	1.23	0.491	0.573
CCTTACGGGGCAAGGTTATAGCACGGGTGGTACG	0.333	0.325	-0.577	0.153	-0.736	1.33	0.791	0.819	-0.199	0.442	-0.0352	0.442	-0.313	-0.783	0.309	0.145	-0.13	0.546	0.0698	1.78
GGAACAAGGGCAAGTTGATAGCAGAGTTTGATGG	0.62	0.417	0.0737	0.264	-0.0748	0.929	1.04	0.726	0.251	0.632	2.92	1.97	-0.205	-0.563	0.831	0.589	1.08	0.364	0.91	2.71
